# Hits are enriched below; roughly 6.2% of the tested compounds scored in any of these assays.
# KB-3-1 cytotox – KB-3-1 parental cell cytotoxicity | KB-3-1 viability, CellTiter-Glo ATP luminescence, 72 h | Potency, µM (doses to about 46.1 µM), actives largely listed as cytotoxic | actives 1.4% (n = 400,000); further: on the % scale 0 is the no-effect control and ±100 the full control effect; nearly all actives have a fitted effect of over 60% in size
#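 Here the drug-naive KB-3-1 line serves as comparator for MDR sub-line selectivity; cells received compound titrations, 72 h at 37 °C, then CellTiter-Glo readout.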
# S2 tox – viability counter-screen for ATXN expression inhibitors; S2 cells (HEK-293 line with an ATXN2-luciferase reporter) viability, CellTiter-Fluor protease fluorescence, 24 h; Potency, µM (doses to about 56.7 µM), actives largely listed as cytotoxic; actives 0.49% (n = 400,000); AID 651635; further: nearly all actives have a fitted effect of over 40% in size
# ATXN2 expr inh – reduces ATXN2 reporter expression in HEK-293 cells; HEK-293 ATXN2-luciferase reporter, luminescence, 24 h; Potency, µM (series often up to 57 µM), for the others: at the top dose activity change, negative = inhibition, actives largely listed as inhibitors; actives 0.72% (n = 360,000); further: on the % scale 0 is the no-effect control and ±100 the full control effect; nearly all actives have a fitted effect of over 55% in size
#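 qHTS (up to 57 uM final) was run with 24 h compound exposure of reporter cells at 37 °C. Each well was multiplexed: SteadyGlo luminescence measured ATXN2-luciferase expression after a fluorogenic Gly-Phe-AFC viability readout (25 uM final).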
# HT1080-NT tox – kills 2HG-producing HT-1080-NT fibrosarcoma cells. AID 686970. actives 1.6% (n = 360,000). Potency, µM (titrated, usually from 46.1 µM), for inactives: at the top dose activity, negative = less viability, usual class: cytotoxic. HT-1080-NT fibrosarcoma viability, CellTiter-Glo ATP luminescence, 48 h;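 further: NT is the 2HG producing partner of a matched IDH1 knockdown line; 0% = DMSO-treated cells and -100% = media-only wells without cells; nearly all actives have a fitted effect of over 55% in size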
#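 HT-1080-NT; 750 cells/well; 5% FBS RPMI; 48 h compound, 37 degrees C; CellTiter-Glo luminescence; curve fitting and curve-class assignment.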
# KB-V1 MDR tox – kills drug-selected multidrug resistant KB-V1 cells | KB-V1 MDR cells viability, CellTiter-Glo, 72 h | Potency, µM (titrated, usually from 46.1 µM), usual class: cytotoxic | actives 3.4% (n = 400,000) | AID 1347076; further: on the % scale 0 is the no-effect control and ±100 the full control effect; nearly all actives have a fitted effect of over 60% in size
#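 qHTS viability screen in drug-selected KB-V1 MDR cells: 72 h compound treatment at 37 degrees C, ATP luminescence end point.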
# HT1080 IDH1KD tx – toxicity to HT-1080 IDH1 knockdown cells (counter line); HT-1080 IDH1 knockdown viability, ATP luminescence, 48 h; actives 2% (n = 360,000); Potency, µM (top dose mostly 46.1 µM), inactives show at the highest dose activity, negative = toxicity, most hits filed as cytotoxic; AID 686971;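 further: 0% = DMSO wells and -100% = cell-free medium wells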
#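 Using the IDH1-knockdown HT-1080 line run in the same batch and compound series as the NT line, viability after 48 h at 37 °C was determined by CellTiter-Glo luminescence and expressed as % activity.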
# * marks the source's active call; other numbers are inactive results; i = inactive; ? = inconclusive; . = not tested or not shown; [ ] = another dose, or the depositor's remark. The call rests on the fitted dose curve; in most records, active means well fitted curve in the direction sought with a large enough effect; inconclusive means small, poorly fitted or top-dose-only effect, or another doubt; inactive means no such curve, though single readings can be large; an effect the other way counts as inactive or inconclusive. Potency means the concentration at half of the fitted maximal effect.
SMILES,KB-3-1 cytotox,S2 tox,ATXN2 expr inh,HT1080-NT tox,KB-V1 MDR tox,HT1080 IDH1KD tx
CO[C@H]1[C@H](NC(=O)c2ccsc2)c2ccccc2C12CCN(Cc1c(O)ccc3ccccc13)CC2,.,i,.,.,.,.
CCn1c(-c2cccc(OC)c2)nc2cc(NC(C)=O)cc(C(=O)N3CCCC(C(C)=O)C3)c21 (stereo not drawn),.,i,.,.,.,.
CCn1c2ccccc2c2nnc(SCN3C(=O)c4ccccc4C3=O)nc21,?,i,7%,1%,8.2µM*,1%
COc1ccccc1CCC(=O)Nc1ccc2c(c1)c(=O)n(C)n2Cc1ccc(F)cc1,8.2µM*,i,-20%,3.3µM*,?,5.8µM*
COc1cc(C(=O)NC2CCN(C)CC2)ccc1Nc1ncc2c(n1)N(Cc1ccccc1)CCC(=O)N2C,?,?,27%,21µM*,?,?
CC(c1cccs1)N(Cc1ccco1)C(=O)Nc1ccc(Cl)c(Cl)c1 (stereo not drawn),i,i,?,-17%,16µM*,-25%
CCc1ccc(CN2C(=O)CCC2(C)C(=O)NC2CCCC2)cc1 (stereo not drawn),i,i,-3%,4%,21µM*,5%
O=C1OC(c2cccc([N+](=O)[O-])c2)C2(CCCC2)C(=O)C12CCCCC2 (stereo not drawn),i,i,-1%,?,?,16µM*
CNc1cccc(S(=O)(=O)N2CCCN(S(=O)(=O)c3ccc4c(c3)OCCO4)CC2)c1,i,.,.,.,i,.
CSc1ccccc1NC(=O)Nc1ccc(Cl)cc1,i,i,?,14µM*,i,?
CCn1cc(C(=O)NCc2ccco2)c(=O)c2cc(S(=O)(=O)N3CCCCCC3)ccc21,21µM*,i,-19%,15µM*,i,?
CC[C@@H](C)[C@H](NC(=O)OCc1ccccc1)c1nnc([C@@H](NC(=O)OCc2ccccc2)[C@@H](C)CC)o1,i,i,-8%,-3%,i,-5%
Cc1ccc2c(c1)S/C(=C/c1ccc[n+](C)c1)N2CCO,?,?,-15%[11.3 µM],?,?,?
CC(=O)Nc1ccc(S(=O)(=O)N2CCN(c3ccc(C)c(C)c3)CC2)cc1,i,i,0%,.,i,.
COc1ccc(-c2cc(=O)c3ccccc3o2)cc1,i,i,24%,-12%,i,-10%
CCCN(CCC)CCNC(=O)c1cc(-c2ccc(Br)s2)nc2ccccc12,i,32µM*,0%,.,i,.
COc1cc(OC)c(OC)cc1/C=C1\CC(C)C/C(=C\c2cc(OC)c(OC)cc2OC)C1=O (stereo not drawn),?,?,13µM*,?,i,?
CS(=O)(=O)N1N=C(c2ccccc2)CC1c1ccc2c(c1)OCO2 (stereo not drawn),i,i,56%,2%,i,-1%
Clc1ccc(-c2c[n+](Cc3ccc(Br)cc3)c3n2CCCCC3)cc1,?,i,-33%,?,i,?
N#Cc1ccc(C(=O)Nc2ccn(-c3ccccc3)n2)cc1,i,i,?,-19%,i,?
COc1c(C)cc(C(O)c2ncc(-c3cccc(F)c3)[nH]2)cc1C (stereo not drawn),i,i,-2%,1%,i,-12%
CCOc1ccc(C(=O)NCC(c2cccs2)N(C)C)cc1OCC (stereo not drawn),i,i,5%,-5%,23µM*,5%
Cc1nc(-c2ccc(F)cc2)c(CC(=O)N(C)CC(=O)Nc2ccccc2Cl)s1,i,i,-4%,0%,3.7µM*,-12%
COc1cccc(C2=CC(c3cc(OC)ccc3OC)n3nnnc3N2)c1 (stereo not drawn),6.5µM*,i,-27%,?,16µM*,?
O=C(NC1CCCC1)c1cn(C2CCCN(Cc3ccc4c(c3)OCCO4)C2)nn1 (stereo not drawn),.,i,.,.,.,.
SMILES,KB-3-1 cytotox,S2 tox,ATXN2 expr inh,HT1080-NT tox,KB-V1 MDR tox,HT1080 IDH1KD tx
COc1ccc(C(=O)COC(=O)C(Cc2c[nH]c3ccccc23)NC(=O)c2ccc(C(C)(C)C)cc2)cc1 (stereo not drawn),i,i,9%,.,i,.
O=C(CCN1C(=O)/C(=C/c2ccccc2)SC1=S)Nc1cccnc1,i,i,-7%,3%,i,11%
Cc1cccc(NCc2nc3ccccc3n2C)c1,i,i,71%,-1%,?,4%
CCCCOCCCNC(=O)C[C@@H]1C[C@@]2(C(=O)OC)CCCCC=C2N(Cc2ccco2)C1=O,i,i,-10%,2%,i,7%
OC(c1cccc(Cl)c1)c1nccc2ccccc12 (stereo not drawn),i,i,-7%,-2%,i,-5%
O=C(C(O)c1ccc(Br)cc1)N1CCC(Nc2ccc3[nH]ncc3c2)CC1 (stereo not drawn),i,i,3%,-24%,?,?
CC1=NN(c2ccc(Cl)cc2)C(=O)C1C(c1ccccc1O)c1c(C)[nH]n(-c2ccc(Cl)cc2)c1=O (stereo not drawn),i,i,-13%,23µM*,?,?
COc1ccc(S(=O)(=O)NCCC(=O)OCC(=O)NC2CC2)cc1,i,i,6%,17%,i,14%
O=S(=O)(c1ccc(S(=O)(=O)N(Cc2cccs2)CC2CCCO2)cc1)N1CCCCC1 (stereo not drawn),i,i,2%,4%,7.3µM*,-9%
CC1(C(=O)NS(=O)(=O)c2cccc(C#N)c2)CCN1C(=O)Cc1ccccc1Cl (stereo not drawn),i,i,13%,4%,i,14%
O=C(NCCCO)c1cc2ccccc2[nH]1,i,i,-20%[11.3 µM],5%,i,4%
Nc1nc2c(ncn2-c2ccccc2)c(=O)[nH]1,i,?,-9%,-4%,i,-2%
NC1=C(Br)C(=O)c2ncccc2C1=O,2.6µM*,13µM*,5.3µM*,3.3µM*,3.7µM*,3.3µM*
COc1cccc(-n2c(-c3ccco3)nc3c(cnn3-c3ccccc3C)c2=O)c1,i,i,-28%,.,i,.
COc1ccc(S(=O)(=O)N2CCCC2CNC(=O)C(=O)Nc2cccc(F)c2)cc1 (stereo not drawn),i,i,-11%,0%,4.1µM*,-9%
C=CCn1c2ccccc2c2nnc(SCC(=O)OC)nc21,i,i,.,-1%,i,-2%
CC(Oc1ccc(Cl)cc1Cl)C(=O)NCc1ccncc1 (stereo not drawn),i,i,-9%,0%,21µM*,-6%
CC(C)N(CC#CCC(O)(c1ccccc1)c1ccccc1)C(C)C,i,i,0%,-16%,13µM*,4%

# From PubChem BioAssay
